Out of some 190,000 compounds screened, about 570 (0.3%) were called active.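 Rule for the calls: active = z-score above 3 at 5 µM with at least 500 cells counted in the well; inconclusive = wells under 500 cells, flagged as cytotoxic or low count; inactive = the rest.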 The list comes from a sample in which actives are over-represented; it also holds similar structures and randomly drawn compounds.

A short description of the assay: insulin promoter activators in MIN6 cells, imaging, high-content screening, mouse beta cells (AID 1625).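 For cell count: total cells summed across four imaged fields per well.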 The following applies: MIN6 insulin promoter-GFP reporter, at 5 µM; cell count: measured here: cytotoxicity, nuclei count; z-score: stronger effect = higher value.
For `Cc1cc(C)c(NC(=O)CN2C(=O)NC(Cc3ccccc3)C2=O)c(C)c1` (stereo unspecified), the cell count worked out at 1480 cells and the z-score was 0.2 (inactive).

For `O=C(COC(=O)C1CCCCC1)Nc1ccc([N+](=O)[O-])cc1`, the cell count came out at 1220 cells and the z-score is -0.06 (inactive).

For `COc1ccc(-c2[nH]ncc2CN(Cc2nccn2C)C(C)C)cc1F`, the cell count amounted to 1490 cells and the z-score is -1.07 (inactive).

As to `CCn1c(Cc2cccs2)nnc1SCC(=O)c1ccc(C)cc1`, the cell count came out at 827 cells and the z-score was -1.87 (inactive).

With `O=S(=O)(NC(=S)Nc1ccccc1)c1ccc(F)cc1`, the cell count was determined as 1080 cells and the z-score was -0.63 (inactive).

For `CC(=O)Nc1nc(C)c(-c2csc(Nc3ccc(S(N)(=O)=O)cc3)n2)s1`, the cell count was determined as 1500 cells and the z-score is -2.49 (inactive).

Take `CC(C)OCCCNC(=O)C1CC(=O)N(C2CCCCCCC2)C1` (stereo unspecified): the cell count stood at 1560 cells and the z-score is -0.3 (inactive).

With `CCOC(=O)C1=C(CN2CCCCCC2)NC(=O)NC1c1cccc([N+](=O)[O-])c1` (stereo unspecified), the cell count came out at 1200 cells and the z-score was 0.23 (inactive).

`CCc1nnc(NC(=O)CCC(=O)O)s1`: the cell count worked out at 879 cells and the z-score was -0.23 (inactive).

`CC(C)CNC(=O)C(=O)NCc1ccccc1`: the cell count was 1620 cells and the z-score is -0.28 (inactive).

As for `O=C(NCCCN1CCCCCC1)C1CC(=O)N(C2CCCC2)C1` (stereo unspecified), the cell count was found to be 1560 cells and the z-score was 4.02 (active).

In the case of `COc1ccc(OC)c(CNC(=O)c2cc(=O)[nH]c3ccc(S(=O)(=O)N4CCCC4)cc23)c1`, the cell count came out at 1540 cells and the z-score is -0.29 (inactive).

Regarding `COc1ccc(OC)c(-c2csc(NC(=O)C3=NNC(=O)CC3)n2)c1`, the cell count was determined as 1110 cells and the z-score was 1.47 (inactive).

In the case of `COC(=O)c1sccc1NC(=O)c1cc(OC)c(OC)c(OC)c1`, the cell count was 1440 cells and the z-score is 3.71 (active).

`CNC(=S)NNC(=O)c1cccn(Cc2ccccc2)c1=O`: the cell count was determined as 1390 cells and the z-score was -0.17 (inactive).

In the case of `O=C(Nc1ccc2c(c1)OCCO2)C1CCCN(c2ncccn2)C1` (stereo unspecified), the cell count was 1560 cells and the z-score was -0.18 (inactive).

On to `Cc1cc2nc(C(F)(F)F)cc(-c3cccs3)n2n1`, for which the cell count worked out at 1200 cells and the z-score was -0.13 (inactive).

Take `COCc1cc(=O)oc2cc(NS(=O)(=O)c3ccc(C)cc3)ccc12`: the cell count is 1024 cells and the z-score is 0.12 (inactive).

Consider `CCOC(=O)C1=C(N)N2C(=O)C(C)SC2=C(C(=O)OCC)C1c1cc(OC)c(OC)c(OC)c1` (stereo unspecified), for which the cell count was determined as 1120 cells and the z-score is -0.67 (inactive).

For the compound `O=C(COC(=O)C12CC3CC(CC(O)(C3)C1)C2)NC12CC3CC(CC(C3)C1)C2`, the cell count worked out at 1360 cells and the z-score was -1.25 (inactive).

Regarding `CNC(=S)NNC(=O)c1oc2nc(-c3ccccc3)cc(-c3ccco3)c2c1N`, the cell count was 871 cells and the z-score was 3.41 (active).

For the compound `O=C(Cc1ccccc1)N1N=C(c2ccncc2)CC1(O)C(F)(F)F` (stereo unspecified), the cell count came out at 1110 cells and the z-score was -0.48 (inactive).

With `Cc1ccc(-n2[nH]c(C)c(/C=N/NC(=O)c3cccc([N+](=O)[O-])c3)c2=O)cc1C`, the cell count came to 1370 cells and the z-score was 0.35 (inactive).

The record behind these values is PubChem BioAssay AID1625 (Sanford-Burnham Center for Chemical Genomics, 2009).
